The values that follow come from PubChem BioAssay (NCI).

“And” between values parts separate entries of the source, which are not always exact repeats. Identical values can stand only once. Compounds without any hit were thinned out: in the full panel of roughly 83,000, 20% have a hit.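 Plates (96-well) were seeded with cells, treated with compound at one concentration, and incubated for 48 hours before percent growth was determined.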 The source made the active and inactive calls. The calls were made as follows: active = growth percent below 10; inactive = the rest.

The assay relates to HL-60(TB) leukemia. The experiment in a line: NCI-60 one-dose screen, 48 h (100 = growth as untreated, 0 = no growth, -100 = all killed). The conditions noted are these: 10 µM unless noted.
In the case of `C=C1C(=O)O[C@H]2[C@H]1CC/C(COC(=O)NCc1ccc(Cn3c(=O)sn(CCI)c3=O)cc1)=C\CC[C@@]1(C)O[C@@H]21`, the growth was 0.649% (active). The same measure for `Fc1cc2c(cc1Cl)N(c1ncnc3ccc(-c4cnc5[nH]ncc5c4)cc13)CC2`: 66.5% (inactive); for `O=C1c2ccccc2C(=O)c2c1ccc1[nH]c(CCl)nc21`: -37.4% (active); for `CCCCCn1sc(=O)n(Cc2ccc(CNC(=O)OCc3ccc4cccc(O)c4n3)cc2)c1=O`: -13.5% (active). The same measure for `COc1cc(Nc2nc3ccccc3nc2NS(=O)(=O)c2ccc(NC(=O)c3ccc(C)c(OC)c3)cc2)cc(OC)c1`: 74.8% (inactive) and 26.7% (inactive); for `Cc1ccc(C(=O)c2ccc(C)cc2)cc1`: 92.5% (inactive) and 98.6% (inactive). The result for `O=C(O)/C=C/C=C/c1ccccc1` reads 106% (inactive) and 112% (inactive); that for `CC(C)Cc1ccc(C(C)C(=O)NCc2c[nH]c3ccc(Cl)cc23)cc1` (centres undefined), 87.6% (inactive). `O=C(CSC1CCc2ccccc21)N/N=C/c1ccccc1O` (centres undefined): the growth is -12% (active).

In the case of `NC(N)=N/N=C/c1ccc(-c2ccc(-c3ccc(Cl)cn3)s2)cc1`, the growth is 97.8% (inactive). The result for `C/C(=N/NC(N)=S)c1ccc(C)cc1` reads 92% (inactive). The same measure for `O=C1/C(=C/c2ccc3cccc(Cl)c3n2)SC(=S)N1CCc1ccc(O)cc1`: 32.4% (inactive); for `COCCn1cc(-c2nc(-c3cc4cccnc4n3CCOC)cs2)c2cc(OC)ccc21`: 95.6% (inactive).

As for `COc1cccc(C(=O)NNc2nc(N3CCN(C4CCCCC4)CC3)nc(N3CCN(C(c4ccccc4)c4ccccc4)CC3)n2)c1`, the growth is 18.5% (inactive). For the compound `COc1ccc2[nH]cc(C(c3cc(F)cc(F)c3)c3c[nH]c4ccc(OC)cc34)c2c1`, the growth was 131% (inactive). The same measure for `CCCCCC(=O)OCC(=O)O[C@@H]1C[C@]2(C(C)C)O[C@@]1(C)[C@@H]1CC[C@@H](C)[C@H]1[C@@H]2OC(=O)/C=C/c1ccccc1`: 78.5% (inactive). On to `Cc1ccc(Nc2nnc(-c3cc(-c4ccncc4)n(-c4ccccc4)n3)s2)cc1`, for which the growth was 66.3% (inactive).

With `Cn1ncc2c(Nc3ccc(Br)cc3)nc(Nc3ccc(Br)cc3)nc21`, the growth is 69.2% (inactive). The result for `O=C(Cn1ccc2ccccc21)Nc1ccc(-c2nc3ccccc3s2)cc1` reads 99.9% (inactive). As for `Cn1cnc([N+](=O)[O-])c1S(=O)(=O)Oc1cccc2ccccc12`, the growth was 4.37% (active). For `CCOC(=O)C1C(=O)C=C(c2ccc(OC)cc2)CC1c1sc(N(C)Cc2ccccc2)nc1Cl` (centres undefined), the growth is 83% (inactive). Regarding `CCCCCCCCCCCCCCCc1cc(O)ccc1N`, the growth is -45.5% (active) and -6.54% (active). The result for `N#Cc1ccc(NC(=O)Nc2ccc(Oc3ccc(NC(=O)Nc4ccc(C#N)cc4)cc3)cc2)cc1` reads -38.5% (active); that for `CCN(CC)CC(=O)Nc1c(C)cc(C(=O)NN)cc1C`, 65.2% (inactive).

Turning to `CC(C)CC(CC1=CCC2CC1C2(C)C)C1=C(O)C(C)(C)C(=O)C(C)(C)C1=O` (centres undefined), the growth is -45.3% (active). As to `COc1ccc(Oc2ccccc2NC(=O)CNC(=O)c2cccc3ccccc23)cc1`, the growth was -22.8% [5 µM] (active).

`COc1ccc(C(=O)N2N=C(c3ccc(F)cc3)CC2c2cn(-c3ccccc3)nc2-c2ccccc2)cc1` (centres undefined): the growth was 32.5% (inactive). In the case of `O=C1CC(N2C(=O)/C(=C/C(Cl)=C\c3ccc([N+](=O)[O-])cc3)SC2=S)C(=O)N1c1ccc(Cl)cc1` (centres undefined), the growth was 21.3% (inactive). The same measure for `Cc1ccc(Cn2c(N3CCC(C(=O)NCc4cccs4)CC3)nc3ccccc32)cc1`: -14.4% (active). The same measure for `COC(=O)c1cccc(NC(=O)c2ccc(-c3cccc(N)c3)o2)c1`: 99.9% (inactive). The same measure for `COC[C@@H](C)n1c(C2CCOCC2)nc2c1C1C=C(OC)C(c3c(C)noc3C)=CC1N=C2` (some centres undefined): 11.8% (inactive). For `COc1cc(C(=O)NNC(=O)c2ccc(NC(=O)CCl)cc2)cc(OC)c1OC`, the growth is 77.9% (inactive).

As to `Fc1cc(C2=NNC(c3ccc[nH]3)C2)ccc1-n1ccc(C(F)(F)F)n1` (centres undefined), the growth is 55.3% (inactive).

On to `N#C/C(=C\c1ccc(-c2ccc(Cl)cc2)o1)C(=O)Nc1ncc(Cc2ccc(Cl)cc2)s1`, for which the growth was 80.1% (inactive). Regarding `CCCCCCCCCCCC(=O)C(CCCCCCCCCC)C(=O)Nc1ccccc1` (centres undefined), the growth is 101% (inactive).

For the compound `COc1cc2nc(-c3ccc(C(F)(F)F)cc3)cc(OCCCN3CCCCC3)c2cc1OC`, the growth is 25% (inactive). The same measure for `N/C(=N\N=C\c1cc2ccccc2s1)N/N=C/c1cc2ccccc2s1`: 94.4% (inactive); for `COc1ccc(C(=O)/C=C/c2c[n+](=O)c3ccc(F)cc3n2[O-])cc1`: 83.3% (inactive); for `OCCN1CCN(CC/C=C2\c3ccccc3Sc3ccc(Cl)cc32)CC1`: 14.2% (inactive) and 19.5% (inactive).
